# Assay outcomes (PubChem BioAssay)
# LGR2 antag: inhibitors of bursicon-induced Drosophila LGR2 receptor cAMP signaling | HEK293 LGR2, CRE-luciferase, bursicon-stimulated, 4 h | inhibition, % at 9.99 µM | actives 0.35% (n = 380,000) | AID 720647;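 active = drop in luminescence signal, shown as inhibition above about 50% in the replicate tests, limit read from the data, passing the limit was not always enough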;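 also: agonist challenge used bursicon conditioned medium at about half maximal strength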
# TROY signal inh: inhibitors of TROY-dependent NF-kB signaling; Q293 LMP1-TROYcd NF-kB luciferase reporter, 4 h; actives 0.98% (n = 360,000); inhibition, % at 10 µM;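 active = compounds whose plate-normalised and pattern-corrected inhibition of the luciferase reporter signal at the single screening dose is 50% or more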
# TWEAK Fn14 block: blocks TWEAK-Fn14 interaction in a reporter cell assay. TWEAK-stimulated Fn14 reporter cells, luciferase luminescence, 8 h. inhibition, % at 10 µM. actives 2% (n = 360,000). AID 1159606; in the data active = inhibition above about 50%
# HSP90 refold inh: HSP90 refolding inhibition in rabbit reticulocyte lysate; AID 1789; inhibition, % at 5.6 µM; luciferase refolding luminescence, 3 h; actives 0.91% (n = 290,000);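 active = inhibition above the screen-wide mean plus 3 SD, computed separately per campaign, cut at about 16% in these data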;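 also: 0% = DMSO wells and 100% = 60 µM geldanamycin wells; inhibitors lower the luminescence because luciferase stays unfolded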
# EBV LMP1 NFkB: Epstein-Barr LMP1 NF-kappaB reporter inhibition. LMP1-induced NF-kappaB luciferase reporter cells, luminescence. inhibition, % at 12.5 µM. actives 0.69% (n = 350,000). AID 504558; in the data active = inhibition above about 41%;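 also: 0% = neutral control wells and 100% = reference inhibitor control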
# aDG glyco act: alpha-DG glycosylation activation; activation, % at 10 µM; Pro5-aDG cells, alpha-DG glycosylation AlphaScreen (IIH6); 0% Pro5, 100% B10-LARGE cell signal; actives 0.22% (n = 360,000);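 active = activation of at least 8% versus controls, or a plate z-score of at least 8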;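 also: Pro5 are CHO cells carrying HIG-tagged alpha-DG that lacks glycosylation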
# aDG conf: confirmation of alpha dystroglycan glycosylation activators. shares compounds with aDG glyco act. Pro5-aDG cells, alpha-DG glycosylation, IIH6 AlphaLISA; scaled to LARGE-overexpressing B10 cells as 100%. activation, % at 10 µM (by protocol). actives 17% (n = 600);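 active = activation of at least 7% in one or more replicates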;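 also: cells exposed to compound for two days before detection; 0% = DMSO-treated Pro5 cells and 100% = DMSO-treated B10-LARGE cells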
# An asterisk follows results filed as active; . = no result given. Rows were chosen to be rich in hits. Some 2.6% of all compounds tested hit in one or more screens of this group.
SMILES,LGR2 antag,TROY signal inh,TWEAK Fn14 block,HSP90 refold inh,EBV LMP1 NFkB,aDG glyco act,aDG conf
O=C(C[C@@H]1CC[C@@H]2[C@H](COC[C@H](O)CN2C(=O)c2ccccc2)O1)Nc1nccs1,0.5,.,.,.,.,.,.
NS(=O)(=O)c1ccc(Nc2nc(-c3ccc4ccccc4c3)cs2)cc1,-6.3,6.5,17.3,1.0,-18.7,0.5,.
CCCN1[C@@H]2c3ccc(-c4ccc(OC)cc4)c(=O)n3C[C@@H]2[C@@H](CO)[C@@H]1C(=O)N(C)C,-12.3,.,.,.,.,.,.
COc1cccc(C#Cc2cnc3c(c2)C(=O)N([C@@H](C)CO)C[C@H](C)[C@@H](CN(C)C(=O)C2CC2)O3)c1,4.0,.,.,.,.,.,.
CN(c1ccccc1)S(=O)(=O)c1ccc(C(=O)NCc2cccs2)cc1,-1.4,6.3,7.9,-3.2,-9.0,2.5*,-0.3
Cn1c(SCC(=O)Nc2ccc(NC(=O)c3cccc(F)c3)cc2)nnc1-c1ccncc1,4.6,13.2,-16.9,-0.6,-4.0,1.8*,-0.1
Cc1c(C(=O)N(Cc2ccc(Cl)cc2)C2CCS(=O)(=O)C2)oc2ccccc12 (configuration not stated),-8.8,-1.2,-10.4,0.4,-4.8,2.3*,-0.5
C[C@@H]1CN([C@H](C)CO)C(=O)c2cccc(NC(=O)CCCCCC(=O)Nc3ccccc3N)c2O[C@H]1CN(C)Cc1ccc(C(F)(F)F)cc1,-4.4,.,.,.,.,.,.
CO[C@@H]1CN(C)C(=O)c2ccc(NS(=O)(=O)c3cn(C)cn3)cc2OC[C@@H](C)NC[C@@H]1C,-1.8,.,.,.,.,.,.
COc1ccc(CN(C)C[C@@H]2OCCCC[C@@H](C)Oc3ccc(NC(=O)CCC(F)(F)F)cc3C(=O)N([C@@H](C)CO)C[C@H]2C)cc1,-1.4,.,.,.,.,.,.
CCOc1ccc(N=Cc2ccc([N+](=O)[O-])cc2)c(O)c1,-40.3,-43.6,-6.6,.,-5.3,5.9*,2.2
COc1ccc(NC(=O)Cn2c(C)cc(=O)c3ccccc32)cc1,12.4,29.6,38.8,1.1,14.9,7.8*,-0.2
CCCn1c(C)cc(C(=O)COc2ncnc3sccc23)c1C,-60.4,10.6,-5.5,0.4,2.9,0.4,.
O=C(NCCc1ccccc1)c1ccc(-c2ccc(F)cc2)o1,-59.6,-73.3,-1.8,-2.4,-3.0,5.1*,-0.9
O=C(COc1ccc(-c2ccccc2)cc1)NNC(=O)Nc1ccccc1,15.5,-7.5,-3.2,.,1.7,16.8*,0.8
CC[N+](C)(CC)CC(O)COCC1COc2ccccc2O1 (configuration not stated),-1.3,9.1,-13.3,2.8,-2.9,4.6*,-0.8
CCC(=O)Nc1ccc2c(c1)C(=O)N(C)C[C@@H](OC)[C@@H](C)CN(CCc1ccccc1)[C@H](C)CO2,-10.6,.,.,.,.,.,.
C/C(=N/NC(=O)C(O)(c1ccccc1)c1ccccc1)c1ccc([N+](=O)[O-])o1,3.7,-14.5,-6.5,-2.4,1.7,8.2*,3.7*
O=C(NC[C@H]1[C@@H](c2ccccc2)[C@@H](CO)N1C(=O)C1CC1)NC1CCCC1,-13.3,.,.,.,.,.,.
CC(=O)[C@H]1[C@H](CCc2ccccc2)NC(=O)N(Cc2ccccc2)[C@@H]1C,9.0,6.4,1.3,.,-18.1,0.1,.
O=C(Nc1ccc(-n2cc(Cl)cn2)cc1)c1ccncc1,-5.0,-10.7,-14.6,5.4,-4.7,2.8*,1.3
COc1cccc(/C=N/NC(=O)CSc2nnc(C)n2-c2ccccc2)c1O,.,-41.6,-16.9,1.7,3.5,0.0,.
C[C@H](CO)N1C[C@H](C)[C@H](CN(C)S(=O)(=O)c2ccc(F)cc2)Oc2ccc(NS(=O)(=O)c3ccc(Cl)cc3)cc2C1=O,9.3,.,.,.,.,.,.
CCCCCOc1ccc(NC(=O)C(=O)NCC2CCCN2CC)cc1 (configuration not stated),-49.7,-63.5,-1.6,4.2,-2.1,10.6*,15.1*
Cc1cc(NC2=CC(=O)C(=O)c3ccccc32)no1,-31.4,-41.7,-4.4,.,-9.9,13.8*,15.8*
SMILES,LGR2 antag,TROY signal inh,TWEAK Fn14 block,HSP90 refold inh,EBV LMP1 NFkB,aDG glyco act,aDG conf
O=S(=O)(c1ccc(-c2csc(Nc3ccc(F)cc3)n2)cc1)N1CCCC1,5.2,44.7,22.8,1.9,18.3,-0.2,.
O=C(CCN1CCCCC1)c1ccccc1,-0.9,0.6,-1.2,3.1,4.4,4.7*,0.5
CCCNS(=O)(=O)c1ccc(OCC(=O)NCCC2=CCCCC2)cc1,-0.5,-3.0,-2.7,4.8,2.4,9.1*,0.3
CN(C)CCCNC(=O)C[C@H]1C[C@H](C(=O)N2CCOCC2)[C@@]2(C)c3[nH]c4ccc(Cl)cc4c3CCN2C1=O,-1.9,5.3,5.0,.,-6.3,5.2*,-1.1
N#Cc1ccsc1NC(=O)c1cccc(-n2cnnn2)c1,-7.1,-9.8,1.1,-1.7,-7.6,10.6*,7.1*
O=S(=O)(c1cc(C(F)(F)F)ccc1Cl)N1CCN(c2ncnc3ccccc23)CC1,15.1,44.3,49.8,.,14.9,4.5*,0.0
O=C1NC[C@@H](CCCCN2C[C@H](Cc3ccccc3)N(CCC3CCCCC3)C(=O)C2=O)N(Cc2ccccc2)C1=O,-1.4,-19.3,18.4,.,.,0.3,.
Cc1ccc(C(=O)N2N=C(c3ccc(NS(C)(=O)=O)cc3)CC2c2cccs2)cc1 (configuration not stated),11.6,2.7,0.6,-1.3,6.6,0.0,.
COc1cc(/C=C2/SC(=S)N(Cc3ccccc3)C2=O)ccc1OS(C)(=O)=O,-13.7,-25.1,-32.0,8.5,39.5,0.2,.
C[C@@H]1CN([C@@H](C)CO)C(=O)c2ccccc2-c2ccccc2CO[C@H]1CN(C)C(=O)Nc1cccc(Cl)c1Cl,2.0,.,.,.,.,.,.
COc1cc(CNC(=O)Nc2nc(C(N)Cc3ccc(Cl)cc3)cs2)cc(OC)c1OC (configuration not stated),5.6,16.9,2.6,.,.,5.8*,5.9*
CCn1c(=N)n(CC(=O)c2ccc(Cl)c(Cl)c2)c2ccccc21,-11.1,-25.4,-3.7,-0.1,-44.9,8.0*,9.1*
COc1ccc(CC(=O)N/N=C/c2cccnc2)cc1OC,4.0,-9.1,13.4,-3.4,-6.8,6.5*,-0.8
CC1CCCN(S(=O)(=O)c2ccc(C(=O)Nc3sc4c(c3C(N)=O)CCN(C)C4)cc2)C1 (configuration not stated),-2.2,-24.1,-4.2,0.1,4.1,47.5*,3.7*
O=c1cc(-c2ccccc2Cl)oc2ccc([N+](=O)[O-])c(O)c12,-21.3,-13.9,-26.1,1.6,-7.5,-0.4,.
CCNC(=O)C[C@@H]1C=C[C@H](NS(=O)(=O)c2ccc(C)cc2)[C@@H](CO)O1,2.2,.,.,.,.,.,.
C[C@H]1CN([C@@H](C)CO)C(=O)Cc2cc(NS(=O)(=O)c3cccs3)ccc2O[C@@H]1CN(C)S(=O)(=O)c1cccs1,-1.3,.,.,.,.,.,.
O=C(N/C(=C\c1ccc(Br)cc1)C(=O)N1CCOCC1)c1ccc(Br)o1,2.9,17.8,-10.3,2.9,-0.7,0.1,.
C[C@H](CO)N1C[C@H](C)[C@@H](CN(C)C(=O)Nc2ccc(C(F)(F)F)cc2)Oc2ccc(NC(=O)Nc3cccc4ccccc34)cc2CC1=O,-7.1,.,.,.,.,.,.
